These results are taken from ChEMBL document CHEMBL3433997, “St. Jude Leishmania screening dataset” (2016).

What all share (assay type): functional
Test [1] has as its target Solute carrier family 2, facilitated glucose transporter member 1 (Homo sapiens) (UniProt P11166). Nature of the test: ST_JUDE_LEISH: Cytotoxicity at 2uM final concentration against transgenic Leishmania Mexicana promastigotes LmGLUT1 that are glucose transport deficient and complemented with the human glucose transporter GLUT1. Activity is measured by DNA content using SYBR green in vitro.

The target of test [2] is Hexose transporter 1 (Plasmodium falciparum) (UniProt O97467). Nature of the test: ST_JUDE_LEISH: Cytotoxicity at 2uM final concentration against transgenic Leishmania Mexicana promastigotes LmPfHT that are glucose transport deficient and complemented with the Plasmodium falciparum hexose transporter. Activity is measured by DNA content using SYBR green in vitro.
Test [3] concerns the target Glucose transporter (Leishmania mexicana) (UniProt O61059). The experiment in a line: ST_JUDE_LEISH: Cytotoxicity at 2uM final concentration against transgenic Leishmania Mexicana promastigotes LmGT2 that are glucose transport deficient and complemented with the L. Mexicana glucose transporter 2. Activity is measured by DNA content using SYBR green in vitro.

Chain of Solute carrier family 2, facilitated glucose transporter member 1 (Homo sapiens) (P11166 whole entry): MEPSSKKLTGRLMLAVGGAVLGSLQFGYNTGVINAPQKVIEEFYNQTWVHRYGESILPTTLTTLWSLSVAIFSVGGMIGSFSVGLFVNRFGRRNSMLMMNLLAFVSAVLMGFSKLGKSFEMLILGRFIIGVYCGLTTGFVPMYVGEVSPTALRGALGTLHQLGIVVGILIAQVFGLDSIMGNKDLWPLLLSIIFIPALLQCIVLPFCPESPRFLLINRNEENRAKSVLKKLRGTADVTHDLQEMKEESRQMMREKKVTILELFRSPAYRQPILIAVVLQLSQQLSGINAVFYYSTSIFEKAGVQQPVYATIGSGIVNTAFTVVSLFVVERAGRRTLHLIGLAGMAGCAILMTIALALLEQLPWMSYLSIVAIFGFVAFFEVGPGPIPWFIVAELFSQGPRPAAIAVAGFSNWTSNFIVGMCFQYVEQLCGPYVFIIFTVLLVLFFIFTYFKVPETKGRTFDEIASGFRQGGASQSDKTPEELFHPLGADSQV

Turning to `COc1cc2nccc(Nc3ccc(Oc4ccccc4)cc3)c2cc1OC`, the figures for the inhibition in test [1], in test [2] and in test [3] were 3.01%, 9.3% and 4.02%, respectively.
For `N#CC(c1ccc(Cl)cc1)c1ccc2c(C(F)(F)F)cc(C(F)(F)F)nc2n1` (centres undefined) the same measures were 2.34%, 2.87% and 0.92%.
For `CSc1ccc(CN2CCC(NC(=O)c3ccc(-c4cccc(Cl)c4)s3)CC2)cc1` the same measures were 7.55%, 6.28% and 2.36%.
With `CN(C)c1ccc(NC(=O)Nc2ccnc3ccc(Br)cc23)cc1`, the results for the inhibition in test [1], in test [2] and in test [3] were 2.25%, 3.91% and 0.43%, respectively.
On to `N=C(Nc1cccc(Cc2ccccc2)n1)Nc1ncccn1`, for which the inhibition was found to be 2.06% in test [1], 1.79% in test [2] and 1.88% in test [3].
The corresponding values for `Cc1cc(=NN=Cc2ccccc2F)c2ccccc2[nH]1` are 1.11%, 4.77% and 1.44%.
In the case of `N#Cc1cnc(Nc2ccc(Oc3ccccc3)cc2)nc1Nc1cccc(S(N)(=O)=O)c1`, the inhibition in test [1] was -0.14%; in test [2], 5.38%; in test [3], 5.25%.
The corresponding values for `Cc1nn(C)c(C)c1CN(Cc1nc(-c2cccc(Oc3ccccc3)c2)oc1C)C1CC1` are 4.08%, 4.11% and 5.34%.
Take `O=c1cc(NCCCNCc2[nH]c3cc(Cl)cc(Cl)c3c2Cn2cccn2)[nH]c2ccccc12`: the inhibition in test [1] is 0.47%; in test [2], -1.31%; in test [3], 1.93%.
The corresponding values for `CNCc1ccc(-c2cccc(CNCc3ccc(-c4ccccc4)cc3)c2)c(C(=O)OC)c1` are 1.39%, 2.72% and 2.91%.
For `CCN(CC)CCCCNc1cc(-c2[nH]c(C(C)(C)C)nc2-c2ccc3cc(OC)ccc3c2)ccn1` the same measures were 4.69%, 4.79% and 1.94%.
For `O=C(NNC(=O)c1ccc(CN2CCC(c3nc4ccccc4[nH]3)CC2)cc1)Nc1ccc(Oc2ccccc2)cc1` the same measures were 2.4%, 2.34% and 1.36%.
For `COc1cc(NC(=O)c2sc(-c3ccc(Cl)cc3)cc2Cl)ccc1OCCN1CCCC1`, the inhibition in test [1] worked out at 9.58%; in test [2], 9.57%; in test [3] it was 9.29%.
For `O=C1CCCN1CCCNCc1ccc(-c2ccc(-c3nc4cc(F)ccc4[nH]3)cc2)cc1` the same measures were 11.9%, 13.3% and 12.3%.
For `Cc1ccc(C2CCN(CCCCNC(=O)c3ccc(NC(=O)c4ccc(Cl)cc4)cc3)CC2)c(OCC2CC2)c1` the same measures were 7.51%, 6.25% and 5.52%.
For `SC(=Nc1ccc(Cl)c(Cl)c1)NN=Cc1ccccn1` the same measures were 1.55%, 1.69% and -1.58%.
As for `COc1ccccc1CN1CCC(NC(=O)c2ccc(-c3cccc(Cl)c3)s2)CC1`, the inhibition in test [1] turned out to be 8.99%; in test [2] it was 8.66%; in test [3] it was 2.23%.
For `O=C(CC(=O)Nc1cc(Cl)cc(Cl)c1)Nc1cc(Cl)cc(Cl)c1` the same measures were -1.77%, -3.47% and 0.68%.
For `CCCCCCCCN1CCN(CCCCCCNc2c3ccccc3nc3ccccc23)CC1` the same measures were 55.5%, 28.6% and 61.1%.
Turning to `CN=C(S)NN=C(C)c1ccccn1`, the inhibition in test [1] is 2.61%; in test [2], -4.43%; in test [3] it was -1.99%.
The corresponding values for `CC(C)C1C(O)=C(c2ccc3ccccc3c2)C(=O)N1Cc1ccsc1` (centres undefined) are 4.27%, 5.59% and 2.54%.
The corresponding values for `CC(C)Nc1cc(C(=O)N[C@@H](Cc2ccccc2)[C@H](O)CNCc2cccc(C(F)(F)F)c2)c(F)c(N2CCCCS2(=O)=O)c1` are 7.12%, 6.09% and 7.07%.
Turning to `CCCOc1cc2c(cc1OCCC)C(C=Cc1ccc(Cl)cc1Cl)=NC(C)C2` (centres undefined), the figures for the inhibition in test [1], in test [2] and in test [3] were 94.6%, 96.7% and 94.4%, respectively.
The corresponding values for `CCCCOc1ccc(-c2nc3ccccc3[nH]2)cc1` are 9.74%, 8.64% and 2.74%.
Turning to `CC(=O)c1ccc(N2CCN(C(=O)Nc3ccc(Cl)cc3)CC2)cc1`, the inhibition in test [1] worked out at 9.4%; in test [2], 7.37%; in test [3], 8.94%.
For `CCc1ccc(-c2nc3cc(NC(=O)c4cc([N+](=O)[O-])cc([N+](=O)[O-])c4)ccc3o2)cc1` the same measures were 2.33%, 1.19% and 2.3%.
For `Cc1cnc(N2CCN(CC3CCN(C)CC3)CC2)nc1Oc1ccc(-n2ccnc2)cc1` the same measures were 4.68%, 3.96% and 2.78%.
For `CCN(CC)CCCOc1ccc(Nc2nccc(-c3c(-c4cccc(NC(=O)c5c(F)cccc5F)c4)nn4ccccc34)n2)cc1F` the same measures were 58%, 56.7% and 10.5%.
As to `CN1CCC(N2CCN(Cc3cccc(-c4ccc(-c5nc6cc(C(F)(F)F)ccc6[nH]5)cc4)c3)CC2)CC1`, the inhibition in test [1] came to 2.62%; in test [2], 3.31%; in test [3] it was 2.07%.
The corresponding values for `N#Cc1ccc2c(c1)CCN(CCC1CCC(NC(=O)/C=C/c3ccc4ccccc4c3)CC1)CC2` (centres undefined) are -0.35%, -1.71% and -1.14%.
On to `CCCCN1CCN(c2cc(NS(=O)(=O)c3cccc(C(=O)Nc4ccc(C(F)(F)F)cc4)c3)ccc2OC)CC1`, for which the values for the inhibition in test [1], in test [2] and in test [3] were 0.33%, -1.12% and -1.22%, respectively.
The corresponding values for `Cc1cccc(NC(=O)Nc2ccc(I)c(OCCN(C)C)c2)c1C` are 15.2%, 9.78% and 10.1%.
The corresponding values for `CCN(CC)CCNc1ccc(Nc2ccnc3cc4ccccc4cc23)cc1` are 0.35%, -0.38% and 3.92%.
